# Source: PubChem BioAssay (several laboratories)
# ERa coact inh = blocks coactivator binding to human estrogen receptor alpha. TR-FRET ER-alpha LBD / SRC-1 peptide, estradiol-bound. inhibition, % at 25.6 µM. actives 1.7% (n = 86,000); in the data active = inhibition above about 50%;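 also: 0% = receptor plus peptide control and 100% = peptide only without receptor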
# ERa SRC1 pot = enhances coactivator binding to human estrogen receptor alpha; TR-FRET ERalpha-LBD/SRC-Cy5 coactivator binding, 2 h; 100 = basal binding, no effect; coactivator binding (% of control), % at 25.6 µM; actives 1.3% (n = 86,000); AID 639; in the data active = activity above about 200%;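 also: binding measured in presence of low estradiol as agonist stimulus; 0% = peptide alone without receptor and 100% = receptor with peptide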
# EphB4 ephrin blk = antagonists of human EphB4-ephrin-B2 interaction; P54760; EphB4 LBD / TNYL-RAW-Alexa532 peptide, fluorescence polarization; inhibition, % at 7 µM; actives 0.15% (n = 97,000); AID 720;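 active = inhibition above the screen-wide mean inhibition plus 3 SD, cut at about 15% in these data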;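 also: 0% = DMSO wells and 100% = excess unlabeled TNYL-RAW peptide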
# ERb coact inh = ER-beta (human) coactivator binding inhibition | TR-FRET ER-beta LBD / SRC1-Cy5 peptide binding; receptor agonist-loaded with 1 µM estradiol | inhibition, % at 25.6 µM | actives 1.3% (n = 86,000) | Q92731 | AID 633;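 active = compounds whose percent inhibition of the receptor-coactivator binding signal exceeds about 50% in the single-dose screen, limit read from the data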;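 also: 0% = receptor plus peptide wells without compound and 100% = peptide-only wells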
# Target sequence (Q92731 whole entry, looked up, the tested form may be a part): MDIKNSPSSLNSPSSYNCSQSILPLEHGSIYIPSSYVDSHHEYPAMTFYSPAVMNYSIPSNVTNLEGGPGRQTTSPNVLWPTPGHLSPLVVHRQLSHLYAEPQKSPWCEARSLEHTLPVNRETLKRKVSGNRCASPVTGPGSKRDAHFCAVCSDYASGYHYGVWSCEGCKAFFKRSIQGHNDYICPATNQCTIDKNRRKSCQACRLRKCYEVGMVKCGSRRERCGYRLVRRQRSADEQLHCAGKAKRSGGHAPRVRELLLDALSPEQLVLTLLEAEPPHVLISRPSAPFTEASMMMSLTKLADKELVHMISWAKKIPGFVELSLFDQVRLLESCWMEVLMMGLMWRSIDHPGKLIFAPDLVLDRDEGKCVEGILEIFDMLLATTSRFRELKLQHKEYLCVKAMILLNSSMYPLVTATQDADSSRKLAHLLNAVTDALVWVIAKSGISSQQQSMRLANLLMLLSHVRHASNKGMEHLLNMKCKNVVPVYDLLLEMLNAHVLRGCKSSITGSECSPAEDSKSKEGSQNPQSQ
# Calb biofilm kill = kills Candida albicans biofilms | C. albicans biofilm + clotrimazole, Alamar Blue | inhibition, % at 6 µM | actives 0.14% (n = 85,000) | AID 834;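 active = inhibition above 20%; inactive = inhibition below 20%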;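 also: preformed 24 hr biofilms exposed to compound for 48 hr; 0% = biofilm without compound and 100% = blank killed by clotrimazole plus chlorhexidine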
# MT1-MMP txn act = activates MT1-MMP transcription; HT1080 MT1-MMP promoter luciferase reporter, luminescence, overnight; active compounds read high; activation factor at 10 µM; actives 0.16% (n = 86,000);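 active = activation factor of at least 2 for MT1-MMP transcription at 10 µM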
# * = called active by the depositor; · = no result given; + = active, no number; [ ] = dose if it differs, or a comment. This is a sample that favours compounds with a hit; in the whole collection about 3.2% have one here.
SMILES,ERa coact inh,ERa SRC1 pot,EphB4 ephrin blk,ERb coact inh,Calb biofilm kill,MT1-MMP txn act
N#Cc1c(N)nc(SCC(=O)NC2CCCCC2)c(C#N)c1-c1ccc(Cl)cc1,66*[fluorescence artefact?],122,-8,51*[fluorescence artefact?],8,1.2
CCCOc1ccc(Cc2nn3c(=O)/c(=C/c4ccco4)sc3nc2=O)cc1,38,92,2,16,5,1.1
COc1cc(C(O)P(=O)(OCC(C)C)OCC(C)C)cc(OC)c1OC (stereo not drawn),·,·,-3,·,·,·
COc1ccccc1-c1nnc2sc(-c3cnccn3)nn12,52*[fluorescence artefact?],59,-3,65*,7,1
CCOc1ccc(C(=O)Nc2ccc(N3CCCC3)cc2)cc1,·,·,-10,·,·,1
COC(=O)[C@@H]1C[C@@H]2CC[C@@H](O)C[C@@H]2N1CC1CCCCC1,·,·,·,·,·,1.9
Cc1cc(C)n(-c2nc(Nc3ccccc3)nc(-n3nc(C)cc3C)n2)n1,63*[fluorescence artefact?],248*,2,55*[fluorescence artefact?],1,1.2
CC1Cc2ccccc2N1c1nc(C2CC2)nc2c1nnn2Cc1ccccc1 (stereo not drawn),8,166,-7,20,7,1
NC(=O)c1c(NC(=O)c2cc3ccccc3o2)sc2c1CCC2,62*,197,-9,53*,0,·
CCC(=O)Nc1cccc(NC(=O)CN2CCN(c3ccccc3OC)CC2)c1,-18,106,2,-18,3,1.1
Cc1ccccc1OCC(O)Cn1nnc2ccccc21 (stereo not drawn),-21,106,2,-11,7,2*
CCCc1cc(C(=O)OC)c(NC(=O)c2cc(C)on2)s1,-1,112,-2,0,·,1.3
COc1ccc(Cl)cc1NC(=O)c1ocnc1C,52*,55,1,62*,2,1
CC(Oc1ccccc1)C(=O)Nc1ccc(S(=O)(=O)N2CCOCC2)cc1 (stereo not drawn),-6,113,3,1,1,1.2
COc1ccc(OC)c(S(=O)(=O)N2CCC(C(=O)NCc3ccccc3)CC2)c1,1,100,2,0,2,1.2
Cn1c(C(=O)NCCN2CCOCC2)cc2c(=O)n(C)c3ccccc3c21,-5,90,2,-5,12,1.1
O=C(Nc1ccccc1Sc1ccccc1)c1ccccc1F,·,·,16*,·,·,·
Cc1cc(C)cc(-n2c(=O)c3sccc3n(CC(=O)NCc3ccco3)c2=O)c1,-2,104,4,80*[fluorescence artefact?],12,1.1
Cc1cc(NC(=O)c2cncc(Br)c2)n(-c2ccccn2)n1,8,294*,-1,-5,1,0.9
Cc1ccc(C)c(Cn2c(=O)n(CCC(=O)NCc3ccco3)c(=O)c3sccc32)c1,20,205*,2,-4,7,1.1
Cc1ccc(-c2csc(NC(=O)c3cccc([N+](=O)[O-])c3)n2)cc1,·,·,-8,·,·,·
COc1cc(OC)cc(-c2cc3nc(C)cc(N4CCN(C(=O)c5ccco5)CC4)n3n2)c1,·,·,-4,·,·,·
CCOc1cccc(-c2nnc3sc(-c4ccc(C)cc4)nn23)c1,4,101,·,14,7,1.1
O=c1[nH]c2cc3c(cc2cc1C(c1nnnn1C1CCCC1)N1CCSCC1)OCCO3 (stereo not drawn),20,215*[fluorescence artefact?],-8,10,4,1.1
COC(=O)c1ccc(CSc2ncnc3c2oc2ccccc23)o1,41,234*[fluorescence artefact?],13,56*[fluorescence artefact?],0,1
SMILES,ERa coact inh,ERa SRC1 pot,EphB4 ephrin blk,ERb coact inh,Calb biofilm kill,MT1-MMP txn act
CCCCc1c(C)nn(-c2nnc3c4ccccc4n(C)c3n2)c1C,1,69,-1,-19,2,1.4
COC(=O)c1ccc(Cn2nnc3c(sc4nc(N5CCOCC5)c5c(c43)CCCC5)c2=O)o1,-5,106,2,-2,2,1.3
CCc1cc2ccc(OC)cc2nc1SCC(=O)Nc1cc(C)on1,24,205*,-11,25,-5,1.1
COCC(=O)N(C)C1(c2nnnn2CCOC(=O)Nc2cccc3ccccc23)CCCC1,19,77,-2,61*[fluorescence artefact?],-1,1.1
Clc1cccc2sc(N3CCOCC3)nc12,-4,157,-2,-6,6,2.1*
c1ccc2c(c1)nc(Nc1ccc3c(c1)OCO3)c1nnnn12,57*[fluorescence artefact?],98,·,23,5,1.4
CCOc1ccc(C2=Nn3c(nnc3-c3cccnc3)SC2)cc1,16,93,·,25,5,1.1
CN(C)C(=O)[C@H]1C[C@@H]1[C@H](NC(=O)OCc1ccccc1)c1ccccc1,·,·,·,·,·,1.1
COc1ccc(CC(=O)OCC(=O)Nc2ncc(Cl)cc2Cl)cc1OC,-2,99,7,-4,4,1.3
N#Cc1c(SCC(N)=O)nsc1SCc1ccc(Cl)cc1,1,79,-4,0,8,1.3
CCOC(=O)c1c(C)[nH]c(C(=O)COC(=O)c2ccc(N3CCCC3=O)cc2)c1C,51*[fluorescence artefact?],218*[fluorescence artefact?],1,34,-2,1.1
Cc1cc(-c2ccccc2)nc2cc(C(=O)N(Cc3ccccc3)Cc3ccccc3)nn12,-11,204*,1,-6,9,1.3
CSc1nnc(-c2ccccc2Cl)n1N,-6,123,0,-12,8,1.5
COc1ccccc1N(CC(=O)NC1CCCCC1)S(C)(=O)=O,-2,108,-1,-3,7,1.2
O=C(O)c1ccc(COc2ccc3ccccc3c2/C=C2/NC(=O)N(c3ccccc3)C2=O)cc1,·,·,3,·,·,·
CN(C)c1nc(-c2ccccn2)nnc1-c1ccccc1,58*[fluorescence artefact?],104,3,-12,1,·
COc1cccc(OC)c1C(=O)N1CCN(Cc2ccccc2C)CC1,-2,90,3,5,11,0.9
Cn1c(=O)n(-c2cccc(Cl)c2)c(=O)c2c3c(sc21)COC(C)(C)C3,-3,103,7,-7,-1,1.3
CC(=O)N1CCN=C1SCc1ccccc1,4,263*[fluorescence artefact?],-7,4,5,1.1
COC(=O)c1ccc(Cn2cnc3c(cnn3-c3ccc(Cl)cc3)c2=O)o1,-11,118,·,-13,0,1
CCCCN(CCCC)S(=O)(=O)c1ccc(NC(=O)Cc2cccs2)cc1,67*[fluorescence artefact?],62,0,67*,0,1
O=C(Nc1nc(=O)c2ccccc2s1)c1ccc(Cl)cc1,·,·,-8,·,·,·
Oc1[nH]c2ccccc2c1N=Nc1nc2ccccc2s1,·,·,15*,·,·,·
COC(=O)c1ccc(C(NC(=O)OCc2ccccc2)/C(=C/[C@@H](C)C(=O)NCc2cc(F)cc(F)c2)c2cccnc2)cc1 (stereo partly drawn),·,·,·,·,·,1.3
Cc1cccc(NC(=S)NNC(=O)c2sccc2C)c1,·,·,0,·,·,·
CCOc1ccc(-n2c(Cc3cc(=O)[nH]c(=O)[nH]3)nnc2SCC(=O)OC)cc1,-1,89,-3,-14,2,1.1
